Test results published in PubChem BioAssay (NCI).
Compounds without any hit were thinned out: in the full panel of roughly 79,000, 15% have a hit. Unmarked numbers belong to inactive results. Activity calls are given as the source filed them. Rule as the data show it: active = growth inhibition above about 70%; inactive = the rest.

Columns and labels:
[1] = NCI Yeast Anticancer Drug Screen. Data for the rad50 strain (AID 155);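 also: 0% = growth of vehicle-only cultures of the same strain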; settings: S. cerevisiae rad50 strain growth inhibition, active compounds read high
In short: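 Compounds were tested on a yeast strain with an engineered DNA damage repair alteration; the reported value is growth inhibition normalised to vehicle treatment.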

[2] = NCI Yeast Anticancer Drug Screen. Data for the mec2-1 strain (AID 157); settings: S. cerevisiae mec2-1 strain, active compounds read high
In short: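 Test agents were screened against the mec2-1 yeast strain, with defined DNA repair or cell cycle alteration. Growth was scored as inhibition against vehicle-only controls.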

[3] = NCI Yeast Anticancer Drug Screen. Data for the sgs1 mgt1 strain (AID 161);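 also: 0% = growth of cultures given vehicle only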; settings: S. cerevisiae sgs1 mgt1 strain, active compounds read high
In short: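 Inhibition of yeast growth, normalised to vehicle-treated controls, is reported for a strain bearing genetic alterations in DNA damage repair.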

[4] = NCI Yeast Anticancer Drug Screen. Data for the cln2 rad14 strain (AID 165);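 also: 0% = growth equal to vehicle treated cultures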; settings: S. cerevisiae cln2 rad14 strain, active compounds read high
In short: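 Growth of compound-exposed yeast (cln2 rad14 genotype) measured and expressed as inhibition relative to vehicle.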

[5] = NCI Yeast Anticancer Drug Screen. Data for the bub3 strain (AID 167); settings: S. cerevisiae bub3 mutant strain, active compounds read high
In short: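 Growth of a checkpoint-deficient yeast mutant is measured after compound exposure. Values represent inhibition relative to vehicle.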

[6] = NCI Yeast Anticancer Drug Screen. Data for the mlh1 rad18 strain (AID 175); settings: S. cerevisiae mlh1 rad18 strain growth inhibition, active compounds read high
In short: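 In this whole-cell yeast screen, a strain with altered DNA damage repair is challenged with compound, and its growth is measured against matched vehicle-treated controls.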

[7] = at 5.0 µM (retest, dose inferred, filed as 0.5)
[8] = at 50.0 µM (retest, dose inferred, filed as 5.0)

| SMILES | growth inhibition [1, 7] | growth inhibition [1, 8] | growth inhibition ([1]; at 50.0 µM) | growth inhibition [2, 7] | growth inhibition [2, 8] | growth inhibition ([2]; at 50.0 µM) | growth inhibition [3, 7] | growth inhibition [3, 8] | growth inhibition ([3]; at 50.0 µM) | growth inhibition [4, 7] | growth inhibition [4, 8] | growth inhibition ([4]; at 50.0 µM) | growth inhibition [5, 7] | growth inhibition [5, 8] | growth inhibition ([5]; at 50.0 µM) | growth inhibition [6, 7] | growth inhibition [6, 8] | growth inhibition ([6]; at 50.0 µM) |
| --- | --- | --- | --- | --- | --- | --- | --- | --- | --- | --- | --- | --- | --- | --- | --- | --- | --- | --- |
| CC(=O)c1c(O)c(C)c(O)c2c1OC1=CC(=O)c3c(C)noc3C12C (stereo not given) | -1% | 10% | 24.9% | -3% | 7% | 26.1% | -2% | 10% | -2.55% | 10% | 16% | 25.3% | -9% | 1% | 12.8% | -1% | 10% | 54.1% |
| BrC(Br)([P+](c1ccccc1)(c1ccccc1)c1ccccc1)[P+](c1ccccc1)(c1ccccc1)c1ccccc1 | 18% | 73% (active) | 19.1% | 9% | 41% | 23.6% | 4% | 61% | 27.5% | 4% | 24% | 35.4% | 4% | 42% | 12.7% | 15% | 74% (active) | 78.2% (active) |
| COC(=O)NC1CCCCCCCCCCC1I (stereo not given) | -4% | 97% (active) | 98.5% (active) | 14% | 99% (active) | 82.3% (active) | -5% | 99% (active) | 17.1% | 19% | 99% (active) | -2.05% | -5% | 99% (active) | 3.35% | 5% | 98% (active) | 99% (active) |
| C=C(C)C1CC2=C(O1)C(=O)c1ccccc1C2=O (stereo not given) | 8% | 99% (active) | 91.9% (active) | 0% | 95% (active) | 82.5% (active) | 7% | 99% (active) | 73% (active) | -9% | 37% | 59.9% | 59% | 96% (active) | 93.1% (active) | 11% | 98% (active) | 89.8% (active) |
| COc1ccc2c(c1)CCC(N1CCCC(O)C1)C2 (stereo not given) | 13% | 98% (active) | 48.9% | 12% | 99% (active) | 56% | 12% | 98% (active) | 87.2% (active) | 25% | 99% (active) | 23.2% | 11% | 99% (active) | 91.2% (active) | 14% | 98% (active) | 71.4% (active) |
| NC(C(=O)O)C1=CCCCCC1 (stereo not given) | 2% | -6% | 49.5% | 20% | 66% | 13.8% | 6% | -1% | 9.35% | 12% | 54% | -6.65% | 63% | 98% (active) | -5.95% | -3% | -4% | 15.4% |
| c1ccc(CCN(Cc2nc3ccccc3[nH]2)Cc2nc3ccccc3[nH]2)cc1 | 3% | 90% (active) | 94.7% (active) | -3% | 92% (active) | 93.2% (active) | -3% | 90% (active) | 96% (active) | -12% | 93% (active) | 82.6% (active) | 0% | 95% (active) | 89.2% (active) | -3% | 91% (active) | 95.5% (active) |
| O=C(Sc1c(-c2ccccc2)c(=O)n(-c2ccccc2)c(=S)n1-c1ccccc1)c1cccs1 | 37% | 92% (active) | 72.2% (active) | 39% | 95% (active) | 73.1% (active) | 23% | 93% (active) | 77.9% (active) | 25% | 92% (active) | 56% | 47% | 95% (active) | 84% (active) | 66% | 95% (active) | 77.6% (active) |
| COc1ccc(-c2[nH]c(-c3ccc(OC)cc3)c(-c3ccccn3)c2-c2ccccn2)cc1 | -4% | 16% | 80.7% (active) | -16% | 18% | 91.7% (active) | 0% | 25% | 95.4% (active) | 7% | 27% | 69.5% | 4% | -7% | 83.5% (active) | -19% | 11% | 94.7% (active) |
| N#CC(C(=O)C(=O)Nc1cccc(C(F)(F)F)c1)c1ccccc1 (stereo not given) | -23% | 90% (active) | -23.1% | -12% | 76% (active) | 10.2% | -19% | 75% (active) | 16.6% | -9% | 90% (active) | -20.7% | -10% | 94% (active) | 6.55% | 34% | 83% (active) | 12.7% |
